Laboratory results reported in PubChem BioAssay (NCI).
The panel holds about 83,000 compounds, 20% with a hit somewhere; the sample as a whole holds those more often.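 Note: values are percent growth. 100 is the growth of untreated cells, values between 100 and 0 indicate rising inhibition; between -100 and 0 indicates cell death.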 A number with no mark means an inactive call. The source made the active and inactive calls. The calls were made as follows: active = growth percent below 10; inactive = the rest.

Key:
Assay in all cases: NCI-60 one-dose screen, 48 h (100 = growth as untreated, 0 = no growth, -100 = all killed)
Details in all cases: 10 µM unless noted
[1] = tested on: SK-MEL-2 melanoma
[2] = tested on: EKVX NSCLC
[3] = tested on: SN12C renal
[4] = tested on: UO-31 renal
[5] = tested on: TK-10 renal
[6] = tested on: ACHN renal
[7] = tested on: CAKI-1 renal
[8] = tested on: A498 renal
[9] = tested on: MOLT-4 leukemia
[10] = tested on: CCRF-CEM leukemia

| Compound | growth [1] | growth [2] | growth [3] | growth [4] | growth [5] | growth [6] | growth [7] | growth [8] | growth [9] | growth [10] |
| --- | --- | --- | --- | --- | --- | --- | --- | --- | --- | --- |
| COc1ccc(Cn2nc(-c3cc(OC)c(OC)c(OC)c3)c3c2CCc2cnoc2-3)cc1OC | 38% | 77.7% | 60.6% | 32.7% | 72.5% | 74.9% | 50.3% | 42.1% | 36.2% |  |
| CC(=O)N1N=C(c2cccc(Nc3ccncc3)c2)CC1c1ccc2c(c1)OCO2 (stereo not drawn) | 99.9% | 63% | 81% | 84.5% | 98.1% | 101% | 81.8% | 70.7% | 77.7% | 81.2% |
| O=[N+]([O-])c1cccc(-c2nc(-c3ccc(Cl)cc3Cl)cn2-c2ccccc2)c1 | 52.4% | -8.4% (active) | 11.5% | 2.03% (active) | 29.3% | -52.1% (active) | -68.8% (active) | -33.2% (active) | 45.4% |  |
| O=C(CN1CCOCC1)Nc1ccc2ncnc(Nc3ccc(Oc4cccc(C(F)(F)F)c4)c(Cl)c3)c2c1 | 75.9% | 22% | 38.4% | 22.5% | 38.4% | 19% | 33.8% | 10.1% | 37.5% | 58.4% |
| CN1CCN(c2cc(F)c(NC3=C(Cl)C(=O)c4ncccc4C3=O)c(F)c2)CC1 | -49.6% (active) | -82.7% (active) | -97.5% (active) | -100% (active) | 8.46% (active) | -93.1% (active) | -85.6% (active) | 80.1% | -22.7% (active) |  |
| COc1ccc(Nn2c(SCC(=O)Nc3nc(-c4ccc(Cl)cc4)cs3)nc(C)c2C)cc1 | 90.5% | 41.9% | 67.2% | 39.4% | 68.5% | 52% | 34.4% | 69.5% | 36.1% |  |
| Cc1c(C2=CCCCC2)c2ccccn2c1C(=O)c1cccc(S(=O)(=O)N2CCOCC2)c1 | 91.8% | 68.7% | 99.8% | 56.8% | 71.5% | 93.4% | 59.6% | 116% | 82.6% | 81.5% |
| COc1ccc(C(=O)/C=C/c2c(OC)cc(OC)cc2OC)c(OC)c1 | -9.11% (active) | 59.1% | 28.8% | 31.8% | 44.3% | 26.9% | -1.02% (active) | 13.8% | 33.6% |  |
| COc1c(Cl)cc(Cl)c2ccc(C=C3C(=O)NC(=S)NC3=O)nc12 | 105% | 104% | 100% | 93.2% | 107% | 101% | 91.7% | 93.8% | 105% | 105% |
| CCN(CC)CCCC(Nc1c2ccc(Cl)cc2nc2ccc(OC)cc12)c1ccc(Cl)cc1 (stereo not drawn) | -78.7% (active) | 53.1% | 36.3% | 28.2% | -60.4% (active) | -33.7% (active) | -36.9% (active) | 38.2% | -20.9% (active) | -7.24% (active) |
| CCc1nc(C)cn1C(=O)OCc1nc2nc(Cl)nc(N3CCOCC3)c2[nH]1 | -90.9% (active) | 48.2% | -21.3% (active) | -100% (active) | -91.5% (active) | -100% (active) | -80% (active) | 22.1% | 6.91% (active) |  |
| O=C1CCCCCCCCC(O)C(O)CCCC(c2cccs2)O1 (stereo not drawn) | 120% | 82.2% | 106% | 75.2% | 115% | 94.8% | 93.9% | 102% | 31% | 47.4% |
| COc1ccc(Cl)cc1NC(=O)c1c(NC(=O)C(F)(F)C(F)(F)F)sc2c1CCCCC2 | -30% (active) | -5.45% (active) | 5.95% (active) | 1.55% (active) | 10.7% | 1.54% (active) | -13.6% (active) | -45.1% (active) | 8.91% (active) |  |
